Screens (PubChem)
Only some compounds are listed: those with a hit (about 1.8% of all), similar ones and a draw of the others.
Fam108B inh: counter-screen for RBBP9 inhibitors: inhibitors of mouse Fam108B; recombinant Fam108B, FP-Rh probe fluorescence polarization; inhibition, % at 9.51 µM; 300,000 tested, 0.33% active; AID 1947;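 active = inhibition above the screen mean inhibition plus 3 SD, computed separately per campaign, cut at about 18% in these data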;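 also: inhibitors lower polarization as less probe binds the enzyme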
LYPLA1 counter: counter-screen for PME1 inhibitors: inhibitors of human LYPLA1; inhibition, % at 5.9 µM; recombinant LYPLA1, FP-Rh probe fluorescence polarization; 320,000 tested, 0.16% active;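 active = inhibition above the mean of all tested compounds plus 3 SD, set per campaign, cut at about 14% in these data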;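 also: inhibitors block serine hydrolase probe labeling of LYPLA1 so polarization falls; 0% = enzyme with DMSO and 100% = wells lacking LYPLA1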
Target sequence (O75608 whole entry, looked up): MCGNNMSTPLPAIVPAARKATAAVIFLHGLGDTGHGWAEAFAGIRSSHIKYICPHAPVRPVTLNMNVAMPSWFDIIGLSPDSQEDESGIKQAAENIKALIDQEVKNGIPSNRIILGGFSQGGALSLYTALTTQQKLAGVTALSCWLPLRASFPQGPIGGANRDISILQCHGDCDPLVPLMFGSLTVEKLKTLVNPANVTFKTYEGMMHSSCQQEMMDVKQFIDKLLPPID
LYPLA2 inh: counter-screen for PME1 inhibitors: inhibitors of human LYPLA2 | AID 2177 | recombinant LYPLA2, FP-Rh probe fluorescence polarization | 320,000 tested, 0.38% active | O95372 | inhibition, % at 5.9 µM;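 active = inhibition above the screen-wide mean plus 3 SD, limit set per campaign, cut at about 26% in these data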;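 also: 0% = LYPLA2 with DMSO and 100% = wells lacking LYPLA2 enzyme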
PAD4 inh: inhibitors of human PAD4; 330,000 tested, 0.41% active; recombinant PAD4, RCA probe fluorescence polarization; inhibition, % at 6.36 µM; Q9UM07;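 active = percent inhibition above a cutoff equal to the mean of all tested compounds plus 3 SD, cut at about 15% in these data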;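 also: 0% = PAD4 with RCA probe and DMSO and 100% = probe without PAD4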
GSTO1 inh: blocks human GSTO1 in RBBP9 counter-screen. inhibition, % at 5.96 µM. P78417. 300,000 tested, 1.1% active. recombinant GSTO1, activity-based probe fluorescence polarization;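 active = inhibition above the campaign mean inhibition plus 3 SD, cut at about 35% in these data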;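 also: 0% = GSTO1-1 with DMSO and 100% = wells lacking GSTO1-1 enzyme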
PME-1 primary: blocks human protein phosphatase methylesterase 1; inhibition, % at 5.9 µM; Q9Y570; recombinant PME-1, FP-Rh probe fluorescence polarization; 320,000 tested, 0.53% active;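 active = inhibition above the campaign mean of all compounds plus 3 SD, cut at about 26% in these data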;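 also: competitive labeling of PME-1 active site by serine hydrolase directed probe; 0% = PME-1 with DMSO and 100% = wells lacking PME-1 enzyme; inhibitors block probe labeling so polarization falls and inhibition rises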
Target sequence (Q9Y570 whole entry, looked up): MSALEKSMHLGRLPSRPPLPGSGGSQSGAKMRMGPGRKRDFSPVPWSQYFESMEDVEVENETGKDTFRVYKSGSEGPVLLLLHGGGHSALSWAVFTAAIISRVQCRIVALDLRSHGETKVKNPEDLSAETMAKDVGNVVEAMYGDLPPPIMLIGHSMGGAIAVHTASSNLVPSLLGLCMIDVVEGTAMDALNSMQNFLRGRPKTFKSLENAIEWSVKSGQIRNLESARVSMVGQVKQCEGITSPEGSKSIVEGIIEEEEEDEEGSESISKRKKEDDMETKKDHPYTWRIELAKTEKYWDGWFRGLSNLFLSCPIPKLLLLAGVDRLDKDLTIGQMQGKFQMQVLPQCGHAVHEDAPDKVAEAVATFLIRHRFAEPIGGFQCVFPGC
LYPLA1 confirm: LYPLA1 (human) inhibition, confirmation counter-screen. shares compounds with LYPLA1 counter. recombinant LYPLA1, FP-Rh probe fluorescence polarization. inhibition, % at 5.9 µM. 480 tested, 69% active. AID 2233;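 active = mean inhibition across replicates above the hit cutoff set in the primary screen, cut at about 15% in these data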;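 also: loss of FP-Rh probe labeling of LYPLA1 seen as lower polarization; 0% = LYPLA1 with DMSO and 100% = wells lacking LYPLA1 enzyme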
LYPLA2 conf: LYPLA2 (human) inhibition, confirmation counter-screen; 1,100 tested, 72% active; recombinant LYPLA2, FP-Rh probe fluorescence polarization; AID 2232; shares compounds with LYPLA2 inh; inhibition, % at 5.9 µM;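 active = mean inhibition across replicates above the hit cutoff set in the primary screen, cut at about 26% in these data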;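 also: blocked labeling of the enzyme by serine hydrolase FP-Rh probe lowers polarization; 0% = enzyme with DMSO and 100% = wells lacking LYPLA2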
PAD4 confirm: PAD4 (human) inhibition, confirmed; shares compounds with PAD4 inh; recombinant PAD4, RCA probe fluorescence polarization; inhibition, % at 6.36 µM; AID 488796; 1,200 tested, 28% active;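 active = mean inhibition across replicates above the hit cutoff set by the earlier primary screen, cut at about 15% in these data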;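 also: inhibitors block active-site labeling by the probe so polarization falls; 0% = PAD4 with probe and DMSO and 100% = probe without PAD4 enzyme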
An asterisk follows results filed as active.

Screening C[C@H](CO)N1C[C@H](C)[C@@H](CN(C)Cc2ccc(Cl)c(Cl)c2)Oc2c(NS(=O)(=O)c3cn(C)cn3)cccc2C1=O returned PAD4 inh 0.
`CC(=O)N1CCN(c2ccc(NC(=S)NC(=O)c3ccc(C)c([N+](=O)[O-])c3)cc2)CC1` gave Fam108B inh 2, LYPLA1 counter 20*, LYPLA2 inh 43*, PAD4 inh 1, GSTO1 inh 7, PME-1 primary 2, LYPLA1 confirm 32* and LYPLA2 conf 56*.
`Cc1ccc(-c2noc(C3CCCN(C(=O)c4ccc(C(C)(C)C)cc4)C3)n2)o1` (stereo unspecified) gave Fam108B inh -1, LYPLA1 counter 20*, LYPLA2 inh 36*, PAD4 inh 1, GSTO1 inh 2, PME-1 primary -2, LYPLA1 confirm 23* and LYPLA2 conf 37*.
For NC(=O)c1cc(S(=O)(=O)NCc2cccc(Br)c2)cs1 the results were Fam108B inh 2, LYPLA1 counter 15*, LYPLA2 inh 2, PAD4 inh 2, GSTO1 inh 21, PME-1 primary 1 and LYPLA1 confirm -5.
`CC(C)(C)c1cc[n+](-c2[nH]c(=O)sc2/C=N/N=C(\[O-])c2cccnc2)cc1` gave Fam108B inh 0, LYPLA1 counter -2, LYPLA2 inh 14, PAD4 inh -1, GSTO1 inh -1 and PME-1 primary 5.
CC1=C(C#N)C2(O)C(=O)c3ccccc3C2(O)N1 (stereo unspecified) was read as Fam108B inh -3, LYPLA1 counter -6, LYPLA2 inh 3, PAD4 inh -7, GSTO1 inh 2 and PME-1 primary -7.
COc1cc(NC(=O)C2CCC(CNc3c(N4CCC(C)CC4)c(=O)c3=O)CC2)cc(OC)c1 (stereo unspecified) was read as Fam108B inh 1, LYPLA1 counter 39*, LYPLA2 inh 4, PAD4 inh 0, GSTO1 inh -4, PME-1 primary 3 and LYPLA1 confirm 40*.
Screening CC(=O)Nc1ccc(Nc2c3c4c(cccc4n(C)c2=O)C(=O)c2ccccc2-3)cc1 returned Fam108B inh 15, LYPLA1 counter 21*, LYPLA2 inh 29*, PAD4 inh 19*, GSTO1 inh 9, PME-1 primary 33*, LYPLA1 confirm 12, LYPLA2 conf 12 and PAD4 confirm 23*.
Screening O=C(Nc1ccc(N2CCN(C(=O)c3ccco3)CC2)cc1)c1ccc(Br)cc1 returned Fam108B inh -3, LYPLA1 counter 1, LYPLA2 inh -1, PAD4 inh -1, GSTO1 inh 2 and PME-1 primary -10.
CCc1ccc(S(=O)(=O)N2CCCC(N3CCN(c4ccc(OC)cc4)CC3)C2)cc1 (stereo unspecified) was read as Fam108B inh 1, LYPLA1 counter 0, LYPLA2 inh 7, PAD4 inh 1, GSTO1 inh 3 and PME-1 primary 5.
For COc1ccc(C(=O)NC(=S)Nc2cccc(NC(=O)c3ccco3)c2)cc1[N+](=O)[O-] the results were Fam108B inh -8, LYPLA1 counter 37*, LYPLA2 inh 48*, PAD4 inh 5, GSTO1 inh -1, PME-1 primary -23, LYPLA1 confirm 13 and LYPLA2 conf 24.
For O=C(O)C1CCN(S(=O)(=O)c2ccc(Cl)s2)CC1 the results were PAD4 inh -3.
Screening COc1ccc(C(=O)Nc2c(O)ccc3ccccc23)cc1OC returned Fam108B inh 6, LYPLA1 counter 4, LYPLA2 inh 0, PAD4 inh -7, GSTO1 inh 2 and PME-1 primary -2.
Screening COC(=O)c1sc2cc(C(F)(F)F)cnc2c1-c1ccccc1 returned Fam108B inh 6, LYPLA1 counter 17*, LYPLA2 inh 12, PAD4 inh -2, GSTO1 inh -3, PME-1 primary -4 and LYPLA1 confirm 21*.
`Cc1cc(C(=O)COc2cccc3cccnc23)c(C)n1C` gave Fam108B inh 8, LYPLA1 counter 21*, LYPLA2 inh 29*, PAD4 inh -7, GSTO1 inh 26, PME-1 primary 18, LYPLA1 confirm 6 and LYPLA2 conf 7.
For Cc1cc2oc(=O)cc(CN3CCN(C/C=C/c4ccccc4)CC3)c2cc1O the results were Fam108B inh 0, LYPLA1 counter 20*, LYPLA2 inh 17, PAD4 inh 2, GSTO1 inh -5, PME-1 primary 6 and LYPLA1 confirm 18*.
Screening O=C(c1cccc(S(=O)(=O)Nc2ccccc2Cl)c1)N1CCN(c2ccccc2O)CC1 returned LYPLA1 counter 1, LYPLA2 inh -2, PAD4 inh 0 and PME-1 primary 10.
NS(=O)(=O)c1ccc(NC(=O)CN2CCc3ccccc3C2)cc1 was read as Fam108B inh 2, LYPLA1 counter -3, LYPLA2 inh 3, PAD4 inh -2, GSTO1 inh -1 and PME-1 primary -3.
Cc1cc(NC(=O)CN2CCN(C/C=C/c3ccccc3)CC2)c([N+](=O)[O-])cc1C was read as Fam108B inh -2, LYPLA1 counter 1, LYPLA2 inh 5, PAD4 inh 0, GSTO1 inh 0 and PME-1 primary -4.
Screening CN1CC=C2C(C#N)=C(N)C(C#N)(C#N)[C@H](c3ccoc3)[C@H]2C1 returned Fam108B inh 9, LYPLA1 counter 14*, LYPLA2 inh 14, PAD4 inh 22*, GSTO1 inh 41*, PME-1 primary 14, LYPLA1 confirm 0 and PAD4 confirm -2.
For Cc1ccc(-c2ccccc2NC(=O)CS(=O)CC(=O)Nc2ccc(C)c(Cl)c2)o1 (stereo unspecified) the results were Fam108B inh 0, LYPLA1 counter 46*, LYPLA2 inh 59*, PAD4 inh 113*, GSTO1 inh 28, PME-1 primary 45*, LYPLA1 confirm 3, LYPLA2 conf 9 and PAD4 confirm 2.
For COc1ccc(CNS(=O)(=O)c2ccc(F)c(C(=O)Nc3ccccc3OC)c2)cc1 the results were Fam108B inh -3, LYPLA1 counter 4, LYPLA2 inh 4, PAD4 inh -4, GSTO1 inh 2 and PME-1 primary 2.
